Data from paper PMC7862700, “An all-to-all approach to the identification of sequence-specific readers for epigenetic DNA modifications on cytosine”.

Legend:
Assay in all cases: DAPPL (digital affinity profiling via proximity ligation, sequencing); 10 mM Tris-HCl pH 7.5, 50 mM NaCl, 1 mM DTT, 4% glycerol, room temperature, 30 min; GST-TFs on glutathione beads, 16-mer random dsDNA library, 0.1% formaldehyde crosslink after washing; high values mean tight binding
[1] = biological target: T1, FEV (Homo sapiens, UniProt Q99581 1-238); settings: protein: recombinant; tags: N-terminal GST; dsDNA, one strand shown
T1 sequence: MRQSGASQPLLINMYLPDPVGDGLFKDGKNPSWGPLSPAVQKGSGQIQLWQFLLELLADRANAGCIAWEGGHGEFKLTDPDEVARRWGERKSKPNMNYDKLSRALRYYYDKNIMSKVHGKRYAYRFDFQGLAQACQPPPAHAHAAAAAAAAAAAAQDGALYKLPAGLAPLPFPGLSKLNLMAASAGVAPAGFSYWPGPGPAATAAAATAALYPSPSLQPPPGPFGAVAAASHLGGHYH
Method in brief: (§1)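 Human transcription factors fused to GST were expressed in yeast, captured on glutathione beads, given DNA barcodes and pooled with a GST-only negative control. Pools were incubated with 200 nmole of a 16-mer random double-stranded DNA library in Tris/NaCl/DTT/glycerol buffer at room temperature for 30 min. They were then washed, crosslinked with 0.1% formaldehyde, proximity-ligated (BsaI/T4 ligase, 1 h, 37 °C), PCR-amplified and sequenced on an Illumina NextSeq500. Binding signal is each 6-mer's read frequency for a factor divided by its frequency for the GST control.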

[2] = biological target: ETV5 (Homo sapiens, UniProt P41161 1-510); settings: protein: recombinant; tags: N-terminal GST; dsDNA, one strand shown
Sequence of ETV5 (P41161 whole entry): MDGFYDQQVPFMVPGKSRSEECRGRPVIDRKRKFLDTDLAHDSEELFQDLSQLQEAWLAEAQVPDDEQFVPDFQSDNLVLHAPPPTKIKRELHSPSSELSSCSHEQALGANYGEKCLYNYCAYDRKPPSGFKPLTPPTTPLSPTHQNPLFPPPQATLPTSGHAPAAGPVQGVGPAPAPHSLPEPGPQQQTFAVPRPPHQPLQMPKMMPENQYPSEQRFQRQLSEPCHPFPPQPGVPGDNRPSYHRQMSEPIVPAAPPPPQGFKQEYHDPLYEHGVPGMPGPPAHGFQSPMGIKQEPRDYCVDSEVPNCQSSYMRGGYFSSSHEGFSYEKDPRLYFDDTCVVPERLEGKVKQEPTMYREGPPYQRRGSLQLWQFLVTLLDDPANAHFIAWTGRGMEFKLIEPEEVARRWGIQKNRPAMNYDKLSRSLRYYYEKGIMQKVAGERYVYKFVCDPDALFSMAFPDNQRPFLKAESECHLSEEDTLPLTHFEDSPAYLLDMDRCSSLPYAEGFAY
Method in brief: as §1

[3] = biological target: HSF1 (Homo sapiens, UniProt Q00613 1-529); settings: protein: recombinant; tags: N-terminal GST; chain copies: 3; dsDNA, one strand shown
Sequence of HSF1 (Q00613 whole entry): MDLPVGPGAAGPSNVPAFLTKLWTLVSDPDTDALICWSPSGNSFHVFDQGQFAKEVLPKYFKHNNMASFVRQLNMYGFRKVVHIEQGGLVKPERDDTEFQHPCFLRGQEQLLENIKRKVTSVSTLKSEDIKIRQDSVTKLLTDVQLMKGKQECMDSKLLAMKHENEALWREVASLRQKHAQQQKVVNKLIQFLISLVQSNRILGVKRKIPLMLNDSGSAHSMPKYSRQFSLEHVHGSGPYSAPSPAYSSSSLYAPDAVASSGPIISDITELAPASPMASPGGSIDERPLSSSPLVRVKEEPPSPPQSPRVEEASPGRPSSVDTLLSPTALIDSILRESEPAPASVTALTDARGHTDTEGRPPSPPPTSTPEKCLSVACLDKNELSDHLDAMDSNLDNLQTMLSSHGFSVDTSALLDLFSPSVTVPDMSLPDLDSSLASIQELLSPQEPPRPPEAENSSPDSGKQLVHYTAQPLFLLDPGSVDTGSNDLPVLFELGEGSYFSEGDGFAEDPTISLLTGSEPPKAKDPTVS
Method in brief: as §1

[4] = biological target: T2, SPIC (Homo sapiens, UniProt Q8N5J4 1-248); settings: protein: recombinant; tags: N-terminal GST; dsDNA, one strand shown
T2 sequence: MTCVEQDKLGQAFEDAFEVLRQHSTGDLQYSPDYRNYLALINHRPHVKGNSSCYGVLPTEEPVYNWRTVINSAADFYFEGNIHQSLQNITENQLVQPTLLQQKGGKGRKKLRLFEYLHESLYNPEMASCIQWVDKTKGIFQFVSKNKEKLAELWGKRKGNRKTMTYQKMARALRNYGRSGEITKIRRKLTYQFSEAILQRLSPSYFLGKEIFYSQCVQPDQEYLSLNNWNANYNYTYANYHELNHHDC
Method in brief: as §1

[5] = biological target: ELF4 (Homo sapiens, UniProt Q99607 1-663); settings: protein: recombinant; tags: N-terminal GST; dsDNA, one strand shown
Sequence of ELF4 (Q99607 whole entry): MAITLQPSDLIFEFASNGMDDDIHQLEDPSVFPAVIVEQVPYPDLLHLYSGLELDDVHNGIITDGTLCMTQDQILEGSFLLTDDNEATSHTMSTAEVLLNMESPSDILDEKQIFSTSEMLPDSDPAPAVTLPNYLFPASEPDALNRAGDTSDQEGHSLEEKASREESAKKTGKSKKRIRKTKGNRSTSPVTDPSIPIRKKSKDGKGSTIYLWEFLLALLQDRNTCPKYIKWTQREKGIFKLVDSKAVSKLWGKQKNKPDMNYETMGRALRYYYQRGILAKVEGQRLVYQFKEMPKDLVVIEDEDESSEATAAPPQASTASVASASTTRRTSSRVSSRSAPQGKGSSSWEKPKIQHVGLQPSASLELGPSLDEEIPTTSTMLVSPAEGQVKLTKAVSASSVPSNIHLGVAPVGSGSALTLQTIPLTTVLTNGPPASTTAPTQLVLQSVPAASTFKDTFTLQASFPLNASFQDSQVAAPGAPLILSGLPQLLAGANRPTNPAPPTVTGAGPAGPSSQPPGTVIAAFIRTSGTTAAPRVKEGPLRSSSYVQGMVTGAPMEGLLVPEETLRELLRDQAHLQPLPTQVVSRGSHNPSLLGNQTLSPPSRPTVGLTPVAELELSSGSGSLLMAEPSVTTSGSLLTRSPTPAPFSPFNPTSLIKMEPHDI
Method in brief: as §1

[6] = biological target: T3, ELK4 (Homo sapiens, UniProt P28324-2 1-405); settings: protein: recombinant; tags: N-terminal GST; dsDNA, one strand shown
T3 sequence: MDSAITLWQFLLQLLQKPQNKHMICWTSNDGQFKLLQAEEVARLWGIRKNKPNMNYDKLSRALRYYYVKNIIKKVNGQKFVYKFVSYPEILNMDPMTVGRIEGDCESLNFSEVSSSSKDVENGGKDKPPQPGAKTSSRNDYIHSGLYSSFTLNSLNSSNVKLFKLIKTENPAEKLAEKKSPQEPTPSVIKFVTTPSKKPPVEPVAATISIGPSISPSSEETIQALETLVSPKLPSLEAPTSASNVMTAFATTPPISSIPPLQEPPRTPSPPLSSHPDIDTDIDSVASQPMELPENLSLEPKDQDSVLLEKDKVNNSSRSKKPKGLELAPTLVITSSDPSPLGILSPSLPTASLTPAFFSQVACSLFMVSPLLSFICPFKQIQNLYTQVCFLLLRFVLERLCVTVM
Method in brief: as §1

[7] = biological target: T4, ETV2 (Homo sapiens, UniProt O00321 1-342); settings: protein: recombinant; tags: N-terminal GST; dsDNA, one strand shown
T4 sequence: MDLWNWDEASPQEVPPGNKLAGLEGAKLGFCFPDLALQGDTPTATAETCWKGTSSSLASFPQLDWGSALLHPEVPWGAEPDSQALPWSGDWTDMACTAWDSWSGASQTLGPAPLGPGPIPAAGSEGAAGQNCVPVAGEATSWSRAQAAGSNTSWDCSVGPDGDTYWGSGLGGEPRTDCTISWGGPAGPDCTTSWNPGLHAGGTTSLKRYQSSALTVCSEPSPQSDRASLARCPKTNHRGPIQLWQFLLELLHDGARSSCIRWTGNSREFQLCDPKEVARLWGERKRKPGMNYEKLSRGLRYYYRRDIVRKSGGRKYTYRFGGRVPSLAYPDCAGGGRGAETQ
Method in brief: as §1

[8] = biological target: T5, ELF3 (Homo sapiens, UniProt P78545 1-371); settings: protein: recombinant; tags: N-terminal GST; dsDNA, one strand shown
T5 sequence: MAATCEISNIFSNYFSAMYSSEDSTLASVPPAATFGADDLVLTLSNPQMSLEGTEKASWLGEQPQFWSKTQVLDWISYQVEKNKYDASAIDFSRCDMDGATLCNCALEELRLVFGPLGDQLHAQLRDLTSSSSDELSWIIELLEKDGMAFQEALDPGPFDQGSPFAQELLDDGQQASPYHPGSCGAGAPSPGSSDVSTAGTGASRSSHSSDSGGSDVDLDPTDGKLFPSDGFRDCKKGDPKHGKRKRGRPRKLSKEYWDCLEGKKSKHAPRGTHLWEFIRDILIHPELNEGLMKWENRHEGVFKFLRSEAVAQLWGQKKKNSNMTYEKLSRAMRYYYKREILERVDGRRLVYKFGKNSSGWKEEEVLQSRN
Method in brief: as §1

[9] = biological target: CRX (Homo sapiens, UniProt O43186 1-299); settings: protein: recombinant; tags: N-terminal GST; dsDNA, one strand shown
Sequence of CRX (O43186 whole entry): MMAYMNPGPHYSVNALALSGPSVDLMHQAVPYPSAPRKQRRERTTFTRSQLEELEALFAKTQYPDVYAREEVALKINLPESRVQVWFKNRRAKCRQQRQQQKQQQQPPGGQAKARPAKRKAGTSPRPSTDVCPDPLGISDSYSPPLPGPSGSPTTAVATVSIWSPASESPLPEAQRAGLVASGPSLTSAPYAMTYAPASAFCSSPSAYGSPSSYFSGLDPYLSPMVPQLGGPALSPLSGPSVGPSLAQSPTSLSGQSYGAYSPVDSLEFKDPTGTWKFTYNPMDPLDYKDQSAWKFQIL
Method in brief: as §1

[10] = biological target: ETV1 (Homo sapiens, UniProt P50549 1-477); settings: protein: recombinant; tags: N-terminal GST; dsDNA, one strand shown
Sequence of ETV1 (P50549 whole entry): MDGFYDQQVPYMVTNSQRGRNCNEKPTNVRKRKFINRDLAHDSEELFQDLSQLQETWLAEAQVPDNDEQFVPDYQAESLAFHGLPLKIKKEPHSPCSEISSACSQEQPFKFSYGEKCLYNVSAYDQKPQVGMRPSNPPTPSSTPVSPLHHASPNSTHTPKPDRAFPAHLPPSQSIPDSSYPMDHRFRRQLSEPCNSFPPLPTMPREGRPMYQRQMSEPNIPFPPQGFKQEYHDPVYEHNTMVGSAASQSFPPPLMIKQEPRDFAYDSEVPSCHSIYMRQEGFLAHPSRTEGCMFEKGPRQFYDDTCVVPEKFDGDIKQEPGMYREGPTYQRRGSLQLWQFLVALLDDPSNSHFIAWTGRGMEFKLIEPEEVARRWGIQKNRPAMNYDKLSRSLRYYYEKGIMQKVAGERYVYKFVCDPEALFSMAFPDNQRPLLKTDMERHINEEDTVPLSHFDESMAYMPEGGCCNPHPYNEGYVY
Method in brief: as §1

[11] = biological target: T6, ERF (Homo sapiens, UniProt P50548 1-548); settings: protein: recombinant; tags: N-terminal GST; dsDNA, one strand shown
T6 sequence: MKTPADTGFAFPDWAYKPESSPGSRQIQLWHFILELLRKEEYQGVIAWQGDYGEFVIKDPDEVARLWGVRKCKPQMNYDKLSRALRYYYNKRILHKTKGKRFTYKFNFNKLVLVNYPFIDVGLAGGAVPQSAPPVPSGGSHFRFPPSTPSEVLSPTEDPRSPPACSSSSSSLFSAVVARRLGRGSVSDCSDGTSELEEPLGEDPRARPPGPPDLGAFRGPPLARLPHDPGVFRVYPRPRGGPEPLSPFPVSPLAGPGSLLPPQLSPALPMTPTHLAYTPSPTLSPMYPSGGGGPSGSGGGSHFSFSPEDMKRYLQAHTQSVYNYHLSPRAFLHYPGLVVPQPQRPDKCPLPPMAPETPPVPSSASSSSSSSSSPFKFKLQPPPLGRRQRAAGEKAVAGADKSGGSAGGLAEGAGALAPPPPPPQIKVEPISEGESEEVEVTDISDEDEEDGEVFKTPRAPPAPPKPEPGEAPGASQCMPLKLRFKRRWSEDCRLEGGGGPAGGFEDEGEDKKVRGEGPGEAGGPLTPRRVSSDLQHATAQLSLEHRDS
Method in brief: as §1

[12] = biological target: T7, ETV3L (Homo sapiens, UniProt Q6ZN32 1-361); settings: protein: recombinant; tags: N-terminal GST; dsDNA, one strand shown
T7 sequence: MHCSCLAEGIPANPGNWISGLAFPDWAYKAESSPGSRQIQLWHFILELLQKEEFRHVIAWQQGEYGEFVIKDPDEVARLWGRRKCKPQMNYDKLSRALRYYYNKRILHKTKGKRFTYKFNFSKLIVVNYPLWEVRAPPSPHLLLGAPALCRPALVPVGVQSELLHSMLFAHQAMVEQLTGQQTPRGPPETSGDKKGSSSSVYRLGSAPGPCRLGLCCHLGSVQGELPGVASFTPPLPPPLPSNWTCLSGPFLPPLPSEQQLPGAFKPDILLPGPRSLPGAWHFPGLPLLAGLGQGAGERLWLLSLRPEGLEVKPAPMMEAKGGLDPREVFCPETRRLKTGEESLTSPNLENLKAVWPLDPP
Method in brief: as §1

[13] = biological target: T8, ETS2 (Homo sapiens, UniProt P15036 1-469); settings: protein: recombinant; tags: N-terminal GST; dsDNA, one strand shown
T8 sequence: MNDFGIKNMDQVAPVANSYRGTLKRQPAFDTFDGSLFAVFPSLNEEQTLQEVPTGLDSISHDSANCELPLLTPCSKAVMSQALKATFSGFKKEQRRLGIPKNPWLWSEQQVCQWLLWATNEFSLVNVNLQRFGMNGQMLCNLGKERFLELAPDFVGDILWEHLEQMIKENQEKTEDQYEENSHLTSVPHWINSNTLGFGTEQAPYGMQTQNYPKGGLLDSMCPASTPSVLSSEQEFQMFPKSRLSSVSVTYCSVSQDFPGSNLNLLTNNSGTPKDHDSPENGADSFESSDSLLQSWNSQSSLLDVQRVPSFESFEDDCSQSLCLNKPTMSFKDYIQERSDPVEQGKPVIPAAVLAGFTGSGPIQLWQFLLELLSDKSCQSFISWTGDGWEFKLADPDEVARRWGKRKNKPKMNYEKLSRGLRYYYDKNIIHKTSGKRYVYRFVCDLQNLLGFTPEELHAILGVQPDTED
Method in brief: as §1

[14] = biological target: T9, SPDEF (Homo sapiens, UniProt O95238 1-335); settings: protein: recombinant; tags: N-terminal GST; dsDNA, one strand shown
T9 sequence: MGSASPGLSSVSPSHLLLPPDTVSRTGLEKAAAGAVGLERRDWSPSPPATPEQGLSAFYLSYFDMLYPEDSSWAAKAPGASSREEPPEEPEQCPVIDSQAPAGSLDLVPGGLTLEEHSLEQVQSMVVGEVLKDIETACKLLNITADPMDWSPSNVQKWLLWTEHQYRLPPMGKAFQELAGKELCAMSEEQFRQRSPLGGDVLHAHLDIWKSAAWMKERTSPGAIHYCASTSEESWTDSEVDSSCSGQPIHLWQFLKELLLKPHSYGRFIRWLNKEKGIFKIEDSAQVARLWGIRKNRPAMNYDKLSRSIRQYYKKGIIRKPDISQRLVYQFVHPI
Method in brief: as §1

[15] = biological target: T10, ETV7 (Homo sapiens, UniProt Q9Y603 1-341); settings: protein: recombinant; tags: N-terminal GST; dsDNA, one strand shown
T10 sequence: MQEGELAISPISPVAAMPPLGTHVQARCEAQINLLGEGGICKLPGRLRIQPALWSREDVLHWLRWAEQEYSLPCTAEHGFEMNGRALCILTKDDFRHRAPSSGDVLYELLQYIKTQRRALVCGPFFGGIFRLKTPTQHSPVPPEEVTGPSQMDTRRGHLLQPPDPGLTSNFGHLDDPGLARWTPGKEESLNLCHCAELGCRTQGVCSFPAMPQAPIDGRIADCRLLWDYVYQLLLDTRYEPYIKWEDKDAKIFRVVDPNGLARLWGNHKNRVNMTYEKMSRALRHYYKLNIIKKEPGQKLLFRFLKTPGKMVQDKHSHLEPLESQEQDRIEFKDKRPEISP
Method in brief: as §1

[16] = biological target: T11, ELF5 (Homo sapiens, UniProt Q9UKW6-2 1-255); settings: protein: recombinant; tags: N-terminal GST; dsDNA, one strand shown
T11 sequence: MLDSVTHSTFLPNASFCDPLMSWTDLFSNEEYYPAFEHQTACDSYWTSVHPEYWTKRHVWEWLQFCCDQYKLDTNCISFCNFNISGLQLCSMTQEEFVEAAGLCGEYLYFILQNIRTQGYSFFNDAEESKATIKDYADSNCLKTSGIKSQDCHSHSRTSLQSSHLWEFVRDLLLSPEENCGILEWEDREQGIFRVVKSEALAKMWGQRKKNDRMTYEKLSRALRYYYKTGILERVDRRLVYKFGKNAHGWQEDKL
Method in brief: as §1

[17] = biological target: T12, ETV3 (Homo sapiens, UniProt P41162-2 1-143); settings: protein: recombinant; tags: N-terminal GST; dsDNA, one strand shown
T12 sequence: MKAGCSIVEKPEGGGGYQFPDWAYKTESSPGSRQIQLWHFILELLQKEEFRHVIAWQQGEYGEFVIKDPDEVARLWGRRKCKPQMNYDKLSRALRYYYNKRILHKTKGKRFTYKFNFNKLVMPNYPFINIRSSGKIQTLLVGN
Method in brief: as §1

[18] = biological target: ETV6 (Homo sapiens, UniProt P41212 1-452); settings: protein: recombinant; tags: N-terminal GST; dsDNA, one strand shown
Sequence of ETV6 (P41212 whole entry): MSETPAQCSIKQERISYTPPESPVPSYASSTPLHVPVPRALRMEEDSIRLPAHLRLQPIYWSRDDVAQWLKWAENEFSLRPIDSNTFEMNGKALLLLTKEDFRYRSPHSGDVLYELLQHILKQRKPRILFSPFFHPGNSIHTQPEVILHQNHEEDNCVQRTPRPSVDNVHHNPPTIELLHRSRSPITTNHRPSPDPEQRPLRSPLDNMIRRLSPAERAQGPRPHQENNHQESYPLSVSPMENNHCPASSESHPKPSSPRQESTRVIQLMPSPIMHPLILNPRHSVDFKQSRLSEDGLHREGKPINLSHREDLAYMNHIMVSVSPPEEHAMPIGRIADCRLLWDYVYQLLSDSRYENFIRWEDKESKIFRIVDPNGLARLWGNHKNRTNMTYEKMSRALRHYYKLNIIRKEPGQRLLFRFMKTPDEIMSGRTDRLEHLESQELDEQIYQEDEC
Method in brief: as §1

Sequence: TCCGAA
- binding signal [1]: 1.24 fold enrichment (6-mer frequency, TF over GST control)
- binding signal [2]: 1.31 fold enrichment (6-mer frequency, TF over GST control)
- binding signal [3]: 1.48 fold enrichment (6-mer frequency, TF over GST control)
- binding signal [4]: 1.43 fold enrichment (6-mer frequency, TF over GST control)
- binding signal [5]: 1.21 fold enrichment (6-mer frequency, TF over GST control)
- binding signal [6]: 1.23 fold enrichment (6-mer frequency, TF over GST control)
- binding signal [7]: 1.46 fold enrichment (6-mer frequency, TF over GST control)
- binding signal [8]: 1.1 fold enrichment (6-mer frequency, TF over GST control)
- binding signal [9]: 1.28 fold enrichment (6-mer frequency, TF over GST control)
- binding signal [10]: 1.19 fold enrichment (6-mer frequency, TF over GST control)
- binding signal [11]: 1.36 fold enrichment (6-mer frequency, TF over GST control)
- binding signal [12]: 1.32 fold enrichment (6-mer frequency, TF over GST control)
- binding signal [13]: 1.23 fold enrichment (6-mer frequency, TF over GST control)
- binding signal [14]: 1.29 fold enrichment (6-mer frequency, TF over GST control)
- binding signal [15]: 1.25 fold enrichment (6-mer frequency, TF over GST control)
- binding signal [16]: 1.25 fold enrichment (6-mer frequency, TF over GST control)
- binding signal [17]: 1.15 fold enrichment (6-mer frequency, TF over GST control)
- binding signal [18]: 1.37 fold enrichment (6-mer frequency, TF over GST control)
